This is a sample that favours compounds with a hit; in the whole collection about 5.3% have one here.
CtBP-E1A inh = CtBP/E1A binding inhibition; AID 651724; activity change, % (test concentration not listed); AlphaScreen GST-E1A/His-CtBP binding, 1536-well; stronger effect = lower value; 340,000 compounds, 0.49% hits; in the data active = activity change below about -65%; inconclusive = mostly about -30% to -63%
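GST-E1A and His-tagged CtBP (125 nM each as 5X stock) were preincubated with pin-transferred compound for 2 h at 37 °C in the dark, then glutathione donor and nickel acceptor beads were added for 1 h before AlphaScreen reading.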
JMJD2A Tudor inh = blocks the human JMJD2A Tudor domain; AID 504339; 390,000 compounds, 4.4% hits; Potency, µM (doses to about 114 µM), actives largely listed as inhibitors; AlphaScreen JMJD2A-Tudor / H3K4me3 peptide binding; O75164; also: nearly all actives have a fitted effect of over 50% in size
TDP1 inh = blocks human tyrosyl-DNA phosphodiesterase 1 | Q9NUW8 | recombinant TDP1, AlphaScreen DNA substrate cleavage | Potency, µM (titrated, usually from 130 µM), hits mostly inhibitors | 350,000 compounds, 0.28% hits | AID 485290; also: nearly all actives have a fitted effect of over 40% in size
Target sequence (Q9NUW8 whole entry, looked up): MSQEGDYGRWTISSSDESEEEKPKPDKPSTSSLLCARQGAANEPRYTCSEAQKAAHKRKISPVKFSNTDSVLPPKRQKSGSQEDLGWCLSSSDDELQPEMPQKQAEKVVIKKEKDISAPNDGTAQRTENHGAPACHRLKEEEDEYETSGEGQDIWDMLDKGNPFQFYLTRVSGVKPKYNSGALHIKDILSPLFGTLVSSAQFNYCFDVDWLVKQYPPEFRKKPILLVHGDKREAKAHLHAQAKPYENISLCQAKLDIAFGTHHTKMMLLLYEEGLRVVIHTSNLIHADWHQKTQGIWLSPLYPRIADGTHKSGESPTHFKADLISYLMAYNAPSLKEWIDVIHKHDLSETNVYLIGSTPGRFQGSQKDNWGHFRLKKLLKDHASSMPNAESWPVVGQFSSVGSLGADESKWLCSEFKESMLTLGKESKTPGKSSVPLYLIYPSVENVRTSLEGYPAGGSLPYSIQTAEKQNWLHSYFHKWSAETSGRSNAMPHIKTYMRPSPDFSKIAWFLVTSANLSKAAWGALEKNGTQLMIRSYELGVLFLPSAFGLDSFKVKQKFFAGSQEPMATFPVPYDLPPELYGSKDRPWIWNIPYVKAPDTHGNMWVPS
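E. coli-derived human Tdp1, 1 nM final. Cpd preinc 15 min RT; substrate 15 nM final, 5 min RT; AS bead mix 10 ug/ml final, 10 min RT. Signal loss = tyrosine-FITC cleavage. No-enzyme wells = max signal.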
BAZ2B inh = BAZ2B (human) inhibition; AlphaScreen BAZ2B-H3K14Ac peptide displacement; Potency, µM (highest dose often 114 µM), most hits filed as inhibitors; 360,000 compounds, 4.4% hits; AID 504333; also: nearly all actives have a fitted effect of over 60% in size
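Inhibition is scored as reduced AlphaScreen emission. The BAZ2B/b-H3(5-23)K14Ac complex (50 nM each) in PBS pH 7.4, 0.01% Tween-20 meets compound (up to 110 uM) for 30 min at RT before bead addition.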
HP1b chromo inh = blocks HP1-beta chromodomain binding to methylated histone tails | AlphaScreen HP1-beta / biotin-H3K9me3 peptide binding | Potency, µM (doses to about 114 µM), most hits filed as inhibitors | 390,000 compounds, 0.56% hits | AID 540317; also: nearly all actives have a fitted effect of over 70% in size
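HP1-beta protein (50 nM final) preincubated 30 min at room temperature with biotinylated H3(1-18)K9me3 peptide (50 nM) in PBS pH 7.4, 0.01% Tween-20, then compound added for 30 min. AlphaScreen streptavidin donor/nickel chelate acceptor beads (10 ug/mL final), 30 min dark, luminescence read.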
Six1-Eya2 blk = inhibitors of human Six1/Eya2 interaction. activity change, % (concentration not given with the values). AlphaScreen GST-Six1/His-Eya2 binding, biochemical; stronger effect = lower value. 360,000 compounds, 0.56% hits; in the data active = activity change below about -65%; inconclusive = mostly about -30% to -63%
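Homogeneous AlphaScreen proximity assay pairing GST-Six1 with His-tagged Eya2 (added as 5X mix: 250 nM and 500 nM) in 50 mM Tris pH 8.0, 300 mM NaCl, 1 mM TCEP. Glutathione donor and nickel acceptor beads; 1 h, 37 °C, dark.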
A number is an active result; i = inactive; ? = inconclusive; nt = no result given; ! = a repeat was not active; [ ] = remark or other dose. Unless noted, calls follow the shape of the dose curve; as a rule, active = well fitted inhibition curve with a large enough effect; inconclusive = small, poorly fitted or top-dose-only effect; inactive = no such curve, though single readings can be large or run the other way.

SMILES	CtBP-E1A inh	JMJD2A Tudor inh	TDP1 inh	BAZ2B inh	HP1b chromo inh	Six1-Eya2 blk
S=c1nc[nH]c2c1ncn2C1CCCO1 (stereo not drawn)	i	2µM	i	?	i	i
CN(C)CCCNCC(=O)NN(c1ccccc1)c1ccccc1	i	0.79µM	nt	32µM	i	i
Cc1nnc2c3ccccc3nc(N3CCN(c4ccccc4)CC3)n12	nt	i	i	i	i	nt
O=C(CC1CCCC1)Nc1cc(S(=O)(=O)N2CCOCC2)ccc1O	i	i	i	i	?	i
Cc1cccc(-c2n[nH]c(=S)n2/N=C/C=C/c2ccco2)c1	nt	20µM	i	?	?	i
COc1ccc(CN(C)C(=O)Cn2cc(C)c(=O)[nH]c2=O)cc1OC	i	79µM	nt	nt	i	i
CCN=c1scc(-c2ccco2)n1/N=C/c1ccc(O)cc1	i	56.2µM	i	50.1µM	?	i
O=C(CN1C(=O)COc2ccc(S(=O)(=O)N3CCOCC3)cc21)NCc1ccc(F)cc1	nt	i	i	i	i	nt
Cc1ccc(N2C(=O)C(Cl)=C(Nc3c(C)n(C)n(-c4ccccc4)c3=O)C2=O)cc1	i	i	i	i	i	i
O=c1c2c3c(sc2n(CCN2CCCC2)c(=O)n1Cc1ccco1)CCCCC3	i	79.4µM	i	i	?	i
Cc1ccccc1C(=O)NC(=S)Nc1ccccc1N1CCCC1	i	25.1µM	i	25.1µM	?	?
O=C(CSc1cn(CCNC(=O)c2cccc(C(F)(F)F)c2)c2ccccc12)Nc1ccc2c(c1)OCCO2	nt	i	i	i	i	nt
COc1ccc(Cl)cc1N(C)C(=O)Cn1cnc2sc(C)c(S(=O)(=O)N3CCN(c4ncccn4)CC3)c2c1=O	nt	i	i	i	i	nt
COc1cccc(OC)c1OCCCN1CCC(Cc2ccccc2)CC1	i	20µM	i	i	?	i
CCOCCCNC(=S)N1CCN(Cc2ccco2)CC1	i	i	i	35µM	40µM	i
Cc1c(C(=O)NCC(c2ccco2)N(C)C)oc2c(Cl)cccc12 (stereo not drawn)	i	?	i[0.505 µM]	50µM	?	i
Cc1cc(C(=O)CSc2nnnn2-c2ccc(O)cc2)c(C)n1C	i	44.7µM	i	i	?	i
CC(CCc1ccccc1)N1CCN(Cc2ccccc2)CC1 (stereo not drawn)	i	2.2µM	i	50µM	45µM	i
O=C(N/N=C/c1cccc(O)c1)c1ccccc1O	i	i[11.4 µM]	nt	i	i	i
Cc1ccc(NC(=O)c2cccc(C(F)(F)F)c2)cc1NC(=O)c1[nH]cnc1C(N)=O	nt	?	i	56.2µM	i	i
COC(=O)[C@H](COC(C)(C)C)NC(=O)O[C@@H]1C(=O)c2cc(Br)ccc2O[C@H]1c1ccc2c(c1)OCO2	nt	nt	i	nt	nt	nt
Cc1nonc1C(=O)N/N=C/c1ccc(O)c(O)c1	i	7.1µM	i	i	i	i
CCCCCCOc1ccc(-c2nc3ccc(Br)cc3c(=O)o2)cc1	nt	i	i[12.3 µM]	i	i	nt
CC(C)(C)OC(=O)n1c2ccsc2c2cnn(Cc3ccccc3F)c(=O)c21	nt	i	nt	nt	nt	nt
CCOc1ccc(NC(=O)C2CCC(CNS(=O)(=O)c3ccc(Br)s3)CC2)cc1 (stereo not drawn)	nt	i	i	i	i	nt
SMILES	CtBP-E1A inh	JMJD2A Tudor inh	TDP1 inh	BAZ2B inh	HP1b chromo inh	Six1-Eya2 blk
CCCCN(CCCNC(=O)CN1N=C(c2ccc(C)cc2)CCC1=O)c1ccccc1	nt	40µM	i	20µM	?	nt
CCOc1cc(/C=N/NC(=O)CN2CCCCC2)ccc1OCc1ccc(Cl)cc1	i	?	i	50µM	i	i
CC(=O)c1c(C)[nH]c(C(=O)OCC(=O)C(C)(C)C)c1C	i	i	i	?	i	i
CN1CCN(C(=O)c2cnn(-c3cccc(Cl)c3)c2C2CCN(C(=O)OC(C)(C)C)CC2)CC1	nt	i	i	i	i	nt
CC(C)(C)C1CCc2nc(NC(=O)COc3ccc(F)cc3)sc2C1 (stereo not drawn)	nt	i	i	i	i	nt
CC(C)COC(=O)CNc1n[nH]c(=S)[nH]c1=O	i	50µM	i	i	i	i
CC(=C/c1ccccc1)/C=N/n1c(-c2ccncc2)n[nH]c1=S	i	10µM	i	?	?	i
COc1ccc(N=Cc2oc3ccc4ccccc4c3c2O)cc1	i	i	?	i	i	i
CCCCNc1nc(C)nc2c1nc(-c1ccccc1)n2CCN1CCCC1	nt	nt	i	nt	nt	nt
COc1ccc2oc(=O)c(C(=O)NCCc3c(C)[nH]c4ccc(C)cc34)cc2c1	nt	?	i	25µM	?	nt
COc1ccc(NS(=O)(=O)c2ccccc2C(=O)O)cc1	nt	i	i	nt	nt	nt
CC(C)Oc1ccc(CNC(=O)c2cccc(NC(=O)c3nsc4ccccc34)c2)cc1	nt	i	i	i	i	nt
Cc1cccc(N2CCN(C(=O)Nc3cn(CC(C)C)c(=O)c4ccccc34)CC2)c1C	nt	i	i	i	i	nt
O=S(=O)(Nc1cccc(-c2ccc(N3CCCCC3)nn2)c1)c1cccc(F)c1	nt	i	i	?	i	nt
CCOC(=O)C1CCN(Cc2ccc(F)c(F)c2)CC1	i	5.62µM	i	?	?	i
O=C1c2ccccc2C(=O)c2c(NCCCN(CCO)CCO)cccc21	i	40µM	i	28µM	25µM	?
Cc1cc(C)[n+](-c2ccc(Oc3ccccc3)c(S(=O)(=O)[O-])c2)[nH]1	i	50µM	nt	i	i	i
CC(C)Oc1ccc(C(=O)N(Cc2ccco2)c2ccccn2)cc1	nt	i	i	i	i	nt
COc1ccc(N2CCN(C(=O)C(C)n3c(=O)cc(C(F)(F)F)c4c(C)nn(C)c43)CC2)cc1 (stereo not drawn)	nt	i	i	35.5µM	?	nt
NC(=O)COC(=O)c1cccc(S(=O)(=O)N2CCN(c3ccccc3)CC2)c1	nt	i	?	i	i	i
CCOCCCn1c(=N)c(C(=O)NC2CCCCC2)cc2c(=O)n3ccccc3nc21	nt	i	nt	i	i	nt
COc1ccccc1N=c1oc2cc(O)ccc2cc1C(=O)NCC1CCCO1 (stereo not drawn)	i	i	i	i	i	i
O=C(Cn1ccn(-c2ccc(F)cc2)c(=O)c1=O)Nc1ccc(F)cc1	nt	i	i	i	i	nt
CCOc1ccc(-n2nc(CO)c(C(=O)NCCCc3ccccc3)n2)cc1	nt	i	i	i	i	nt
O=C(Nc1cccnc1)c1cc(-c2cccc(Cl)c2)on1	i	25µM!	i	i	i	i
SMILES	CtBP-E1A inh	JMJD2A Tudor inh	TDP1 inh	BAZ2B inh	HP1b chromo inh	Six1-Eya2 blk
Cc1ccc(/C=C2/C(=O)ON=C2c2ccccc2)o1	nt	79µM	i	28µM	?	i
O=C(NNc1ncnc2ccccc12)c1cccc(Cl)c1	i	i	i	79µM	i	i
CC(=O)c1cccc(NC(=O)CCn2nc(C)c(S(=O)(=O)N(C)C)c2C)c1	nt	i	i	i	i	nt
C=CCNC(=O)N1CCc2nc(COc3ccccc3)c3c(c2C1)CO[C@@H](C)C3	nt	nt	i[12.3 µM]	nt	nt	nt
COc1ccc(N=Nc2n(C)c3ccccc3[n+]2C)cc1	nt	nt	nt	40µM	nt	nt
Nc1c(-c2nc(-c3ccccc3Cl)no2)nnn1-c1ccccc1F	nt	i	i	i	i	nt
COc1cc(/C=N\NC(=O)CNC(=O)C2COc3ccccc3O2)ccc1O (stereo not drawn)	i	i	i	i	i	i
